# Test results taken from PubChem BioAssay AID687020 (Broad Institute, 2013).
# In all, about 1,400 compounds went through this assay and about 100 (7.1%) were called active. The list is a sample of the results. Results with a measured potency or affinity are listed apart. A number with no mark means an inactive call. No rule for the calls is given here.
# Test: Vero cell toxicity, dose response, cytotoxicity control, plate reader, cherry-pick samples (AID 687020);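 also: compounds incubated with cells for three days before luminescence read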
# Conditions: Vero cells toxicity; series mostly up to 19.5 µM; activity change, negative = toxicity: at the top concentration
row,Structure (SMILES),"activity change, negative = toxicity"
1,O=C(CN1CCN(Cc2ccccc2)CC1)NNC(=O)c1ccccc1,5.73%
2,CCCNC(=O)C(Cc1ccc(I)cc1)NC(=O)c1ccc(C#N)cc1 (stereo not given),-7.83%
3,Cc1ccnc(NC(=O)C(Cc2ccccc2)NC(=O)c2ccccc2)c1 (stereo not given),-0.022%
4,Cc1cn([C@H]2C[C@H](O)[C@@H](CNCc3ccc4ncccc4c3)O2)c(=O)[nH]c1=O,1.96%
5,CCOc1ccc(N(CC(=O)Nc2cccc(C)c2)S(C)(=O)=O)cc1,0.008%
6,CCN(CC)S(=O)(=O)c1ccc(NC(=O)COC(=O)CNC(=O)C2CCCCC2)cc1,-11.8%
7,Cc1c(C)c2c(OCC(=O)N3CCC(O)CC3)cc3c(c2oc1=O)CCC(C)(C)O3,-2.19%
8,CCCc1cc(=O)oc2c(C)c(OCC(=O)N3C[C@H]4C[C@@H](C3)c3cccc(=O)n3C4)ccc12,-1.16%
9,C[C@@H]1CN([C@H](C)CO)C(=O)c2cc(NC(=O)Nc3ccc(C(F)(F)F)cc3)ccc2O[C@@H]1CN(C)Cc1ccccc1,-1.61%
10,COc1ccccc1N1CCN(C(=O)c2cc(S(=O)(=O)N3CCCCC3)ccc2C)CC1,2.93%
11,O=C(Nc1ccn(CC(=O)N2CCN(c3ccccn3)CC2)c(=O)n1)OCc1ccccc1,0.414%
12,CC(C)(C)OC(=O)C(Cc1ccc(OC(C)(C)C)cc1)NC(=O)CNC(=O)OCc1ccccc1 (stereo not given),7.26%
13,Cc1cccc(NC(=O)c2cccc(S(=O)(=O)N(C)C3CCCCC3)c2)n1,-9.89%
14,CCCC/C=C/c1cccc2nncn12,-16.7%
15,COc1cccc(-c2nc3nc(C)cc(C)n3c2NC2CCCC2)c1,-12.2%
16,CCC(=O)Nc1cc(C(=O)OCc2ccc(C(=O)Oc3ccccc3)cc2)ccc1C,-7.35%
17,O=C([C@@H]1[C@@H](CO)[C@@H]2Cn3c(cccc3=O)[C@H]1N2C(=O)CC1CC1)N1CCCCC1,-1.82%
18,CCCCNC(=O)c1onc(CS(=O)(=O)c2ccccn2)c1C(=O)NCCCC,3.17%
19,COc1ccc([C@H]2/C=C\CN(C(=O)c3ccc(C)cc3)[C@@H](C)C(=O)N2Cc2ccc(F)cc2)cc1,-21%
20,O=C(N[C@H](Cc1ccccc1)C(=O)NC1CCCCC1)[C@H]1O[C@@H](n2ccc(=O)[nH]c2=O)[C@H](O)[C@@H]1O,-7.41%
21,COC(=O)c1ccc2nc(-c3ccc(C#N)cc3)c(Cc3cccc(F)c3)n2c1,-7.15%
22,COC(=O)c1ccc2nc(C3CCCCC3)c(Cc3ccccc3OC)n2c1,4.3%
23,CCN1CCN(CCc2nc3cc(NC(=O)COc4ccc(Cl)cc4)ccc3n2C)CC1,7.94%
24,CCN1C(=NCCc2c[nH]c3ccccc23)N[C@@H](c2ccccc2)[C@H](C(=O)OC)[C@H]1C,2.11%

row,Structure (SMILES),"activity change, negative = toxicity"
1,NCc1csc(NC(=O)Nc2cccc(Cl)c2)n1,-0.314%
2,COC(=O)[C@]12CCCCC=C1N(Cc1cccc3ccccc13)C(=O)[C@H](CC(=O)N1CCOCC1)C2,-24.4%
3,COC(=O)[C@]12CCCCC=C1N(Cc1cccc3ccccc13)C(=O)[C@H](CC(=O)NCCC(C)C)C2,-3.09%
4,COc1ccc(S(=O)(=O)Nc2ccc3c(c2)C(=O)N([C@@H](C)CO)C[C@H](C)[C@H](CN(C)C(=O)Nc2ccc(C(F)(F)F)cc2)OCCCC[C@H](C)O3)cc1,-3.77%
5,CC(NC(=O)CN1CCCC1)c1ccccc1 (stereo not given),-14.4%
6,Cc1cc(C)c2[nH]c(C(=O)Nc3ccc4c(c3)OCO4)cc2c1,12.9%
7,Cc1cccc(OCCn2c(=O)n(C)c3ccccc32)c1,0.128%
8,Cc1c(C)c2cc(Cl)c(OCC(=O)NCCCN3CCCC3=O)cc2oc1=O,-17.8%
9,Cc1oc2cc3oc(=O)c(CCC(=O)NCCCn4ccnc4)c(C)c3cc2c1C,-2.65%
10,COc1ccc(CN(CCC(c2ccccc2)C2CCOC(C)(C)C2)C(C)=O)cc1 (stereo not given),-28.6%
11,Cc1ccc(C2(C)NC(=O)N(CC(=O)Nc3ccccc3C(=O)NC3CCCC3)C2=O)cc1 (stereo not given),16.5%
12,Cc1cccc(C(=O)NC2CCN(CC(=O)Nc3cccc(Cl)c3)CC2)c1,-13.7%
13,O=S1(=O)CCOCCCN1Cc1ccccc1Br,-11.1%
14,CN1C(=O)c2cc(NC(=O)Cc3cccs3)ccc2OC[C@@H]2O[C@H](CC(=O)NCC3CCCCC3)CC[C@H]21,-0.804%
15,CC(=O)N1CC2(C1)[C@H](c1ccc(-c3ccc(C#N)cc3)cc1)[C@@H](CO)N2C(=O)C1CC1,-8.45% [at 21 µM]
16,CCCCN1C(Nc2ccccc2)=NC[C@@H]1Cc1ccccc1,-27.3%
17,O=C(Nc1ccccc1)c1ccccc1CSc1ccccc1,-1.49%
18,O=C(Cc1cccc(C(F)(F)F)c1)Nc1ccc(S(=O)(=O)N2CCCC2)cc1,-7.86%
19,O=S(=O)(c1cccc(C(F)(F)F)c1)N1CCN(CC(O)COCc2ccccc2)CC1 (stereo not given),-21.4%
20,CC1(C#N)c2ccccc2C(Br)=CN1C(=O)c1ccccc1 (stereo not given),-10.1%
21,COc1ccc(NC(=O)C2CCC(CNS(=O)(=O)c3cccs3)CC2)cc1OC (stereo not given),9.24%
22,O=C1Nc2ccccc2SC1c1ccccc1 (stereo not given),-3.58%
23,COc1ccc(-c2nc3ccc(C)cn3c2Cc2cccc(F)c2)cc1OC,-12.7%
24,CC(=O)Nc1cccc(C(=O)OCC(=O)Nc2ccc(Cl)cn2)c1,-16.6%

row,Structure (SMILES),"activity change, negative = toxicity"
1,CC(=O)Nc1cccc(/C(C)=N/NC(=O)c2cccc(S(=O)(=O)N3CCCC3)c2)c1,-0.142%
2,O=C(C1CCOCC1)N1[C@H](CO)[C@@H](c2ccccc2)C12CN(Cc1cccnc1)C2,-1.45% [at 21 µM]
3,COC(=O)Cc1ccc(OC2(C)CCN(Cc3csc4ccccc34)C2)cc1 (stereo not given),-3.5%
4,COc1ccc(Cc2nnc(NC(=O)c3ccccc3Cl)s2)cc1OC,7.56%
5,COC(=O)CCc1cccc(CCC(=O)OC)c1,13%
6,C[C@@H](NC(=O)C[C@@H]1CC[C@H]2[C@@H](COC[C@H](O)CN2C(=O)Nc2ccccc2)O1)c1ccccc1,-8.89%
7,Cc1ccc(S(=O)(=O)NC(=O)C2(C)CCN2C(=O)c2ccc(C(F)(F)F)nc2C)cc1 (stereo not given),1.35%
8,Cc1ccc(-c2csc(NC(=O)c3ccc(S(=O)(=O)N4CCc5ccccc54)cc3)n2)cc1,-32.4%
9,O=S(=O)(c1cnc(Cl)c(Cl)c1)N1CCc2ccccc21,-3.26%
10,COCCNC(=O)C[C@@H]1C[C@H]2c3cc(NC(=O)Nc4ccc(OC)cc4)ccc3O[C@H]2[C@@H](CO)O1,12.2%
11,COc1ccc(CC(=O)OCC(=O)NCCNC(=O)COC(=O)Cc2ccc(OC)cc2)cc1,-7.45%
12,C[C@H](CCC(=O)O)[C@H]1CC[C@H]2[C@@H]3CC[C@@H]4C[C@H](O)CC[C@]4(C)[C@H]3C[C@H](O)[C@]12C,-10.8%
13,Cc1oc2c(C)c3oc(=O)c(CCC(=O)NCCN4CCOCC4)c(C)c3cc2c1C,5.6%
14,CC(Oc1ccc(Cl)cc1Cl)C(=O)NCCCN1CCOCC1 (stereo not given),-2.88%
15,O=C(NC1CCCCC1)N[C@H]1C=C[C@@H](CC(=O)N2CCOCC2)O[C@@H]1CO,-5.32%
16,CN(CC(=O)Nc1ccccc1C(=O)NC1CC1)Cc1ccccc1F,-2.83%
17,CCCCCC(=O)NC1CCCCN(C)C1=O (stereo not given),2.66%
18,CC(=O)NCCNc1nc(NCc2cccs2)nc2ccsc12,-8.23%
19,COc1ccc(N2CCN(Cc3nc4c(c(=O)[nH]c(=O)n4C)n3Cc3cccc(Cl)c3)CC2)cc1,-14.8%
20,NC(c1csc(NC(=O)Nc2cccc(Cl)c2)n1)C1CCCCC1 (stereo not given),-6.54%
21,Cc1ccc(Cn2cc(CN3CC(N(C)C)CS3(=O)=O)nn2)cc1 (stereo not given),-29.8%
22,CC(C)(C)OC(=O)NC(CC(=O)OCc1ccccc1)C(=O)O (stereo not given),4.95%
23,O=C(O)C(Cc1ccc(Cl)cc1)NS(=O)(=O)c1ccc(Cl)cc1 (stereo not given),-12.4%
24,O=S(=O)(c1ccc(=S)[nH]c1)N1CCN(Cc2ccccc2)CC1,-9.4%

row,Structure (SMILES),"activity change, negative = toxicity"
1,O=C(O)C1C2C=CC(C2)C1C(=O)NCc1ccccc1 (stereo not given),-11.6%
2,O=C(Nc1cc(F)cc(F)c1)c1sc(Cl)nc1-c1ccccc1,-19.5%
3,CCS(=O)(=O)N1CCC2(CC1)OCCN2S(=O)(=O)c1ccccc1,-6.28%
4,NC(=O)C1CCN(C(=O)C2(NC(=O)Nc3cccc(F)c3)CCCCC2)CC1,9.22%
5,COc1ccc(CNC(=O)C[C@H]2C(=O)N(Cc3ccccc3)C[C@@H]2Cc2ccccc2)cc1,-16.9%
6,CCCCN1C[C@H](Cc2ccccc2)[C@@H](CC(=O)NCc2ccc(OC)cc2)C1=O,-17.5%
7,CCCCn1nc(C(=O)Nc2ccc3c(c2)OCO3)c2ccccc2c1=O,-14.3%
8,CO[C@@H]1CN(C)C(=O)c2ccc(NS(=O)(=O)c3cccc(F)c3)cc2OC[C@@H](C)N(C(=O)Cc2cccnc2)C[C@H]1C,-6.46% [at 18 µM]
9,COc1ccc(-c2csc(C(C)(O)c3ccc(F)c(F)c3)n2)cc1OC (stereo not given),4.66%
10,COc1cc(NC(=O)c2nccn2C)cc(C(=O)Nc2cccc(C(F)(F)F)c2)c1,-11.7%
11,COc1ccc(NC(=O)CN2CCc3ccccc3C2)cc1S(=O)(=O)N1CCOCC1,-4.47%
12,COc1ccc(CCC(=O)Nc2cc(S(=O)(=O)N3CCOCC3)ccc2OC(C)C)cc1,-8.21%
13,CCCNC(=O)N1CC2(C1)CN(Cc1cccc(F)c1)[C@@H](CO)c1[nH]c3cc(OC)ccc3c12,1.05%
14,C[C@@H](NC(=O)[C@@H]1[C@@H](CO)[C@@H]2Cn3c(cccc3=O)[C@@H]2N1CC1CCCC1)c1ccccc1,-15.9%
15,CC(Oc1ccc2ccc(=O)oc2c1)C(=O)NC(Cc1c[nH]c2ccc(O)cc12)C(=O)O (stereo not given),-5.7%
16,O=C(N[C@@H]1CC[C@H](CCNC(=O)C2CCCCC2)O[C@@H]1CO)c1ccccn1,-2.22%
17,COc1ccc(CCN2CC(C(=O)NCCc3ncccc3C)CCC2=O)cc1 (stereo not given),6.79%
18,CCCc1cc(CNC(=O)C2CCC(=O)N(CCc3cccc(F)c3)C2)on1 (stereo not given),-26.1%
19,Nc1ccc2oc(-c3ccccc3Cl)cc(=O)c2c1O,-5.16%
20,Cc1ccc(OCCCCNC(C)c2ccccc2)c(C)c1 (stereo not given),-5.1%
21,COc1ccc(Cl)cc1-c1cc(C(=O)N[C@H](C)c2ccccc2)[nH]n1,-18.1%
22,Cc1cc(O)c(C(C)C)cc1NC(=O)c1ccccc1Cl,-17.8%
23,CC(C)c1ccccc1OCCCCN1CCCCC1,-30.4%
